39 compounds from the supplement of paper PMC4840960 can be followed below.

± gives the standard deviation of the averaged measurements.

The subject of the test is E18 rat cortical neuron-glia co-culture. In words: fiber score / MBP score (myelination specific beyond OL differentiation) (ratio); higher = more myelination-specific MBP alignment. Conditions: 1 µM; treatment time: 8 days (DIV5-DIV13). The essentials: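 Fiber score divided by MBP score is the read-out; fiber score is continuous MBP fiber length per Olig2+ nucleus, and MBP score is thresholded MBP area × intensity per Olig2+ nucleus. Primary E18 rat cortical co-cultures were dissociated with papain and seeded at 20,000 cells/well on poly-d-lysine/laminin 96-well plates. Library compounds at 1 or 5 µM were given in myelination medium from DIV5 to DIV13, after which cells were fixed in 4 % paraformaldehyde, immunostained for MBP and Olig2 with DAPI, and imaged in four 10X fields per well in duplicate wells.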
Turning to `CC12CC3CC(C)(C1)CC(N)(C3)C2` [Memantine], the “fiber score / MBP score” value was found to be 1.07 ± 0.024.

In the case of `CNC[C@H](O)c1ccc(O)c(O)c1` [Epinephrine], the “fiber score / MBP score” value amounted to 0.884.

Take `CC(C)[C@H]1CC[C@H](C(=O)N[C@H](Cc2ccccc2)C(=O)O)CC1` [Nateglinide]: the “fiber score / MBP score” value came to 0.796.

For `Cc1nnc(SCC2=C(C(=O)O)N3C(=O)[C@@H](NC(=O)Cn4cnnn4)[C@H]3SC2)s1` [Cefazolin], the “fiber score / MBP score” value stood at 0.798.

As for `CN1CCN(c2nc3cc(C(F)(F)F)ccc3n3cccc23)CC1`, the “fiber score / MBP score” value came out at 0.707.

As for `CC(COc1ccccc1Cc1ccccc1)N1CCCCC1` (centres undefined) [Benproperine], the “fiber score / MBP score” value turned out to be 0.726.

As for `Cn1ccnc1S` [Methimazole], the “fiber score / MBP score” value turned out to be 0.372.

Consider `C#C[C@]1(O)CC[C@H]2[C@@H]3CCc4cc(O)ccc4[C@H]3CC[C@@]21C` [Ethinyl Estradiol], for which the “fiber score / MBP score” value came out at 0.608.

On to `COc1cc(CNC(=O)CCCC/C=C\C(C)C)ccc1O` [Zucapsaicin], for which the “fiber score / MBP score” value worked out at 0.875.

Regarding `Nc1nc2c(ncn2COCCO)c(=O)[nH]1` [Acyclovir], the “fiber score / MBP score” value came to 0.568.

In the case of `CO[C@H]1/C=C/O[C@@]2(C)Oc3c(C)c(O)c4c(O)c(c(/C=N/N5CCN(C6CCCC6)CC5)c(O)c4c3C2=O)NC(=O)/C(C)=C\C=C\[C@H](C)[C@H](O)[C@@H](C)[C@@H](O)[C@@H](C)[C@H](OC(C)=O)[C@@H]1C` [Rifapentine], the “fiber score / MBP score” value was 0.893 ± 0.081.

Take `Cc1cccc(C)c1OCC(C)N` (centres undefined) [Mexiletine]: the “fiber score / MBP score” value amounted to 0.887.

`CNCC[C@H](Oc1cccc2ccccc12)c1cccs1` [Duloxetine]: the “fiber score / MBP score” value worked out at 0.73 ± 0.064.

With `C[C@@H](O)[C@H]1C(=O)N2C(C(=O)O)=C(S[C@@H]3CN[C@H](C(=O)N(C)C)C3)[C@H](C)[C@H]12` [Meropenem], the “fiber score / MBP score” value is 0.99.

As for `CC1(C)S[C@@H]2[C@H](/N=C/N3CCCCCC3)C(=O)N2[C@H]1C(=O)O` [Amdinocillin], the “fiber score / MBP score” value came to 0.728.

As for `COc1ccc(Cl)cc1C(=O)NCCc1ccc(S(=O)(=O)NC(=O)NC2CCCCC2)cc1` [Glyburide], the “fiber score / MBP score” value came to 1.07.

As for `COC(=O)[C@H](c1ccccc1Cl)N1CCc2sccc2C1` [Clopidogrel], the “fiber score / MBP score” value worked out at 0.707.

`CC(=O)N1CCN(c2ccc(OCC3COC(Cn4ccnc4)(c4ccc(Cl)cc4Cl)O3)cc2)CC1` (centres undefined) [Ketoconazole]: the “fiber score / MBP score” value worked out at 0.468.

On to `CCOc1cc(N)c(Cl)cc1C(=O)NCC1CN(Cc2ccc(F)cc2)CCO1` (centres undefined) [Mosapride], for which the “fiber score / MBP score” value came to 0.736.

Turning to `CC[C@H]1OC(=O)[C@H](C)[C@@H](O[C@H]2C[C@@](C)(OC)[C@@H](O)[C@H](C)O2)[C@H](C)[C@@H](O[C@@H]2O[C@H](C)C[C@H](N(C)C)[C@H]2O)[C@](C)(O)C[C@@H](C)CN(C)[C@H](C)[C@@H](O)[C@]1(C)O` [Azithromycin], the “fiber score / MBP score” value stood at 0.707.

`C[C@@H]1O[C@@H](OC[C@H]2O[C@@H](Oc3c(-c4ccc(O)c(O)c4)oc4cc(O)cc(O)c4c3=O)[C@H](O)[C@@H](O)[C@@H]2O)[C@H](O)[C@H](O)[C@H]1O` [Rutin]: the “fiber score / MBP score” value was found to be 0.757.

For `CN(C)CCCC1(c2ccc(F)cc2)OCc2cc(C#N)ccc21` (centres undefined) [Citalopram], the “fiber score / MBP score” value stood at 0.773 ± 0.29.

On to `C#C[C@]1(O)CC[C@H]2[C@@H]3CCC4=Cc5oncc5C[C@]4(C)[C@H]3CC[C@@]21C` [Danazol], for which the “fiber score / MBP score” value turned out to be 0.577.

Turning to `Cc1cc(NS(=O)(=O)c2ccc(N)cc2)no1` [Sulfamethoxazole], the “fiber score / MBP score” value was 0.955.

Regarding `c1ccc2c(CC3=NCCN3)cccc2c1` [Naphazoline], the “fiber score / MBP score” value amounted to 1.1.

Turning to `CCOC(=O)[C@H](CCc1ccccc1)N[C@@H](C)C(=O)N1CCC[C@H]1C(=O)O` [Enalapril], the “fiber score / MBP score” value was 0.732.

Turning to `N[C@@H](C(=O)N[C@@H]1C(=O)N2C(C(=O)O)=C(CSc3c[nH]nn3)CS[C@H]12)c1ccc(O)cc1` [Cefatrizine], the “fiber score / MBP score” value is 0.846.

Regarding `CN1CC(=O)N2[C@H](c3ccc4c(c3)OCO4)c3[nH]c4ccccc4c3C[C@@H]2C1=O` [Tadalafil], the “fiber score / MBP score” value is 0.799.

For the compound `Nc1nc2c(ncn2COC(CO)CO)c(=O)[nH]1` [Ganciclovir], the “fiber score / MBP score” value turned out to be 0.944.

As to `OC(c1cc(C(F)(F)F)nc2c(C(F)(F)F)cccc12)C1CCCCN1` (centres undefined) [Mefloquine], the “fiber score / MBP score” value was determined as 0.726.

Regarding `C[C@H](CCC(=O)O)[C@H]1CC[C@H]2[C@@H]3C(=O)C[C@@H]4CC(=O)CC[C@]4(C)[C@H]3CC(=O)[C@]12C` [Dehydrocholic Acid], the “fiber score / MBP score” value stood at 0.477.

For `O=C1NC(=O)C(c2ccccc2)(c2ccccc2)N1` [Phenytoin], the “fiber score / MBP score” value was 0.39.

Consider `COc1cc2nc(N3CCN(C(=O)C4CCCO4)CC3)nc(N)c2cc1OC` (centres undefined) [Terazosin], for which the “fiber score / MBP score” value worked out at 1.2 ± 0.17.

Consider `CN(C)CCCN1c2ccccc2Sc2ccc(Cl)cc21` [Chlorpromazine], for which the “fiber score / MBP score” value came out at 1.04.

In the case of `CCOC(=O)[C@H](CCc1ccccc1)N[C@H]1CCc2ccccc2N(CC(=O)O)C1=O` [Benazepril], the “fiber score / MBP score” value came to 0.766.

Turning to `CNCCC=C1c2ccccc2CCc2ccccc21` [Nortriptyline], the “fiber score / MBP score” value amounted to 0.847.

`COc1cc(NC(C)CCCN)c2ncccc2c1` (centres undefined) [Primaquine]: the “fiber score / MBP score” value was 0.815.

Regarding `OC(Cn1cncn1)(Cn1cncn1)c1ccc(F)cc1F` [Fluconazole], the “fiber score / MBP score” value came to 0.906.

As to `CC1(C)S[C@@H]2[C@H](NC(=O)Cc3ccccc3)C(=O)N2[C@H]1C(=O)O` [Penicillin G], the “fiber score / MBP score” value is 0.898.
